Vaccinia Venus: qHTS for Stage-Specific Inhibitors of Vaccinia Orthopoxvirus: Venus Reporter Primary qHTS; Vaccinia virus Venus reporter expression, fluorescence; hit rate 0.46% among 330,000; Potency, µM (doses to about 36.5 µM), inactives show top-dose activity change, negative = inhibition, usual class: inhibitors; calls by dose curve; tested in A549 cells; further: on the % scale 0 is the no-effect control and ±100 the full control effect; nearly all actives have a fitted effect of over 30% in size
VACV mCherry inh: qHTS for Stage-Specific Inhibitors of Vaccinia Orthopoxvirus: mCherry Reporter Primary qHTS; Vaccinia virus mCherry reporter infection, fluorescence; Potency, µM (titrated, usually from 36.5 µM), for the others: top-dose activity change, negative = inhibition, usual class: inhibitors; hit rate 0.63% among 310,000; AID 720579, 2013; calls by dose curve; tested in A549 cells; further: on the % scale 0 is the no-effect control and ±100 the full control effect; nearly all actives have a fitted effect of over 35% in size
SARS PLpro yeast: qHTS of Yeast-based Assay for SARS-CoV PLP | S. cerevisiae expressing SARS-CoV PLpro, growth rescue | Potency, µM (doses to about 32.9 µM), for the others: at the highest dose activity, positive = growth rescue, usual class: activators | hit rate 0.19% among 330,000 | AID 485353, 2010; calls by dose curve; further: 0% is about no effect; nearly all actives have a fitted effect of over 55% in size
AmpC inh detg: qHTS Inhibitors of AmpC Beta-Lactamase (assay with detergent). AmpC hydrolysis of nitrocefin, absorbance 480 nm, 0.01% Triton. Potency, µM (highest dose often 114 µM), inactives show at the highest dose activity change, negative = inhibition, usual class: inhibitors. AID 485294, 2010. P00811. hit rate 0.041% among 370,000;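 further: 0% = no-compound wells and -100% = no-enzyme wells; nearly all actives have a fitted effect of over 25% in size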
Target sequence (P00811 whole entry, looked up): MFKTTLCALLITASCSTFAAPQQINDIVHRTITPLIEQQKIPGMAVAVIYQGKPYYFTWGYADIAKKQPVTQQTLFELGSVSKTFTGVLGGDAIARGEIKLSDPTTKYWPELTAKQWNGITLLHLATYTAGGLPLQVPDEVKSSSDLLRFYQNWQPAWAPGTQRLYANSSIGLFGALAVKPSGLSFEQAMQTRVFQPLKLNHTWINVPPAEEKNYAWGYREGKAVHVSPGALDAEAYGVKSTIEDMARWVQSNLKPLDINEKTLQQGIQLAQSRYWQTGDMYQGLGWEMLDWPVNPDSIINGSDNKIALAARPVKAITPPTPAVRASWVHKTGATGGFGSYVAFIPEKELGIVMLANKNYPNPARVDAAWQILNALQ
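AmpC (5.3 nM in the dispensed reagent) in 20 mM phosphate pH 7.0 with 0.01% (detergent screen) or 0.0001% Triton X-100 was preincubated with compounds for 15 min at room temperature. Nitrocefin was then added from an 800 uM solution, and hydrolysis was followed at 480 nm.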
AmpC inh no detg: qHTS Inhibitors of AmpC Beta-Lactamase (assay without detergent); hit rate 0.52% among 330,000; AmpC nitrocefin hydrolysis, absorbance 480 nm, 0.0001% Triton; AID 485341, 2010; Potency, µM (series often up to 57.1 µM), for the others: top-dose activity change, negative = inhibition, usual class: inhibitors;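 further: plate controls were no compound for no effect and no enzyme for full effect; nearly all actives have a fitted effect of over 20% in size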
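20 mM phosphate pH 7.0 + 0.01% (detergent screen) or 0.0001% Triton X-100; 5.3 nM AmpC reagent; cpd preinc 15 min RT; nitrocefin (800 uM stock) to start; A480 q20 s × 4 min; Activity was normalised to no-enzyme and no-compound control wells.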
AMA1-RON2 inh: qHTS for Inhibitors of AMA1-RON; Towards Development of Antimalarial Drug Lead: Primary Screen | Plasmodium falciparum AMA1 (3D7) - RON2 peptide interaction | AlphaScreen AMA1-biotinylated RON2 peptide binding | Potency, µM (top dose mostly 58.2 µM), for inactives: top-dose activity change, negative = inhibition, usual class: inhibitors | hit rate 0.2% among 360,000;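 further: 0% = vehicle wells and -100% = peptide control; nearly all actives have a fitted effect of over 45% in size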
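AMA1 (3D7) with his tag at 25 nM final met compounds first, then biotinylated RON2 peptide at 25 nM; detection used donor plus acceptor beads, 10 µg/mL apiece, read by AlphaScreen after 30 min at room temperature.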
The depositor's hits bear a star; i = inactive; u = inconclusive; x = not tested or not shown; [ ] = dose if it differs, or a comment. Rows were chosen to be rich in hits. Some 1.4% of all compounds tested hit in one or more screens of this group. Unless noted, the call rests on the fitted dose curve; in most records, active means well fitted curve in the direction sought with a large enough effect; inconclusive means small, poorly fitted or top-dose-only effect, or another doubt; inactive means no such curve, though single readings can be large; an effect the other way counts as inactive or inconclusive. Potency means the concentration at half of the fitted maximal effect.

SMILES	Vaccinia Venus	VACV mCherry inh	SARS PLpro yeast	AmpC inh detg	AmpC inh no detg	AMA1-RON2 inh
Cc1ccc(S(=O)(=O)Nc2cccc(-c3ccc(N4CCCCCC4)nn3)c2)cc1	x	x	-10%	-13%	0.71µM*	-11%
COC(=O)[C@]12OC[C@]34C([C@@H](O)[C@@H]1O)[C@]1(C)CC(=O)C(O)=C(C)[C@@H]1C[C@H]3OC(=O)[C@H](O)[C@@H]24 (stereo partly drawn)	0.89µM*	u	-4%	-9%	71%	0%
CC1(C)S[C@@H]2[C@H](NC(=O)COc3ccccc3)C(=O)N2C1C(=O)OCc1cc2ccccc2n1S(=O)(=O)c1ccccc1 (stereo partly drawn)	x	x	7%	u	8.9µM*	x
CCc1ccc2c(c1)C1(C(=O)N2)N2CCCC2C(C(=O)c2ccc3ccccc3c2)C12C(=O)Nc1ccccc12 (stereo not drawn)	13µM*	28µM*	-15%	-10%	-28%	-11%
Cc1ccc2c(c1C)NC(C(=O)O)C1CC=CC21 (stereo not drawn)	0%	-3%	4%	u	-47%	12µM*
CC(C)N(C(=O)COC(=O)c1ccc(O)cc1)C(C)C	-10%	x	0%	-2%	4µM*	3%
CN(C)S(=O)(=O)c1cccc2c1C(=O)c1ccccc1C2=O	-12%	-16%	10%	-18%	-1%	-18%
COc1ccc(C)cc1NCc1ccc(OC)c(C)c1OC	x	x	-1%	-7%	-20%	28µM*
COc1c2c(cc3c1OCO3)C13C=CC(OC)CC1N(C2)CC3O (stereo not drawn)	-17%	-13%	x	x	x	x
Cc1ccc(NC(=O)Cn2cc3c(n2)CCCC3)c(C)c1	-17%	-7%	x	18%	x	x
COc1ccc2c(C)nc(Nc3nc(-c4ccccc4)cc(=O)[nH]3)nc2c1	4µM*	u	1%	-6%	84%	5%
CC(C)(C)NC(=O)C(c1ccc(-c2ccccc2)cc1)N(C[C@H]1CC[C@@H]([C@@H]2CC[C@H](CO)O2)O1)C(=O)c1ccc(-c2ccccc2)cc1 (stereo partly drawn)	u	28µM*	5%	x	136%	-20%
Nc1nc(N)nc(-c2cc(F)ccc2O)n1	10µM*	u	-1%	-7%	-11%	41%
COc1ccc(O)c(CN2CCC3(CC2)c2ccccc2[C@@H](NC(=O)c2cccc(F)c2)[C@@H]3OC)c1	-7%	-18%	x	x	x	x
COc1ccc(N(CC(=O)Nc2ccc3c(c2)OCCO3)S(=O)(=O)c2cccnc2)cc1	x	x	7%	3%	40µM*	0%
COc1ccc(NC(=O)Cc2csc(NC(=O)Nc3ccccc3OC)n2)cc1	-21%	-9%	x	x	x	0%
CSc1ccc(N=Nc2c(C)[nH]n(C)c2=O)cc1	-1%	-1%	-2%	-12%	49%	14µM*
CCOC(=O)C1CCCN(c2c(NCCN3CCCCC3C)c(=O)c2=O)C1 (stereo not drawn)	-1%	-8%	2%	u	3.5µM*	-2%
CNC(=S)N1N=C(c2ccc(C)cc2)CC1c1ccc(OC)cc1 (stereo not drawn)	u	-13%[1.46 µM]	2%	-9%	-24%	-12%
Cc1nc(Nc2ccc(O)cc2)c2c3c(sc2n1)CCCC3	u	11µM*	-1%	-14%	-2%	u
Cc1cc2[nH]c(=O)c(=O)[nH]c2cc1S(=O)(=O)N1CCN(c2cccc(Cl)c2)CC1	-5%	-16%	-2%	-14%	-53%	-1%
O=C(NCc1nnc2n1CCN(Cc1cccc(Cl)c1)CC2)c1cccc(F)c1	0%	-5%	x	x	x	x
CN(C)c1ccc(C=C2C=CC=C2)cc1	-1%	-7%	x	x	x	22µM*
CCN(CC)C(=O)CSC(Nc1ccc(F)cc1)=C(C#N)C#N	40%	i	1%	2%	14µM*	11%
Cn1cc(CN2CCC(C3(c4ccccn4)NC(=O)N(CC4CCCO4)C3=O)CC2)c2ccccc21 (stereo not drawn)	-15%	i	x	x	x	x
SMILES	Vaccinia Venus	VACV mCherry inh	SARS PLpro yeast	AmpC inh detg	AmpC inh no detg	AMA1-RON2 inh
CCOCCCNC(=O)Cn1cc2c(n1)CCCCC2	-6%	-6%	-8%	u	45µM*	20%
COc1ccccc1N1CCN(/N=C/c2cccc(Cl)c2)CC1	-9%	-12%	7%	-5%	-6%	14µM*
Cc1ccc2c(c1)c1c3n2CCN(C(=O)c2cccc(C(F)(F)F)c2)C3CCC1 (stereo not drawn)	-13%	-6%	x	0%	x	x
CC(C)Cc1cc(C(=O)Nc2cccnc2)no1	10%	9%	-7%	u	-5%	-10%
Cc1cc2c(c(-c3cnccn3)c1)OC(CNC(=O)c1cc(C(C)C)[nH]n1)C2 (stereo not drawn)	-17%	i	x	x	x	x
CCN(c1ccccc1)S(=O)(=O)c1ccc(C(=O)Nc2nnc(COC)o2)cc1	-17%	x	-4%	0%	-27%	-3%
O=C(C[n+]1ccccc1Cl)c1ccccc1	-22%	-11%	x	x	x	x
O=[N+]([O-])c1cc(Cl)ccc1Nc1nc(Nc2ccc(Cl)cc2[N+](=O)[O-])nc(N2CCOCC2)n1	-13%	10%	x	x	x	x
CN(c1ccccc1)c1ccc(/C=N/N2CCOCC2)cc1	-17%	-17%	-15%	-5%	36%	11µM*
O=C(N[C@H]1C/C=C\C[C@@H](CC(=O)N(CCO)Cc2ccccc2)C(=O)NC[C@H](c2ccccc2)OC1=O)OCC1c2ccccc2-c2ccccc21	u	10µM*	2%	x	170%	0%
O=C1C(=O)C(c2ccc(O)cc2O)Oc2cc(O)cc(O)c21 (stereo not drawn)	4%	29%	x	x	x	x
COc1ccc(CNC(=O)c2cc3c(=O)n(C)c4ccccc4c3n2C)c(OC)c1	-7%	-10%	x	11%	x	x
CC(C)S(=O)(=O)N1CCN(c2nc(-c3cccs3)nc3ccccc23)CC1	-5%	-13%	x	x	x	x
Cc1occc1C(=O)NCCN1Cc2ccccc2OC(c2ccccc2F)C1 (stereo not drawn)	2%	-9%	x	x	x	x
COC(=O)c1c(-c2ccccc2)csc1NC(=O)c1c(-c2ccccc2)noc1C	19%	6.3µM*	-1%	2%	-17%	-17%
O=C1NC(=O)C(Cc2ccccc2F)(C2CCN(Cc3cccn3-c3cccnc3)CC2)N1 (stereo not drawn)	0%	i	x	x	x	x
